Shiga inhibitor = A qHTS for Small Molecule Inhibitors of Shiga Toxin | inhibition, % at 38.7 µM | 9.2% of 290,000 active | Vero cells, Shiga toxin protein synthesis inhibition reporter | AID 2315, 2010; in the data active = inhibition mostly above about 28%, no sharp cut-off; inactive = mostly below about 43%; note: 0% is about no effect
LASV entry inh = qHTS for Inhibitors of binding or entry into cells for Lassa Virus | Lassa virus pseudotype entry inhibition, cell reporter | Potency, µM (highest dose often 37.9 µM), for inactives: top-dose activity change, negative = inhibition, actives largely listed as inhibitors | 1.2% of 300,000 active | AID 540256, 2011; calls by dose curve; tested in HEK293 cells; note: potency is the fitted concentration of half-maximal effect; % is set by controls: 0 for no effect and ±100 for the full control effect; nearly all actives have a fitted effect of over 50% in size
Marburg entry inh = qHTS for inhibitors of binding or entry into cells for Marburg Virus; Marburg virus pseudotyped entry inhibition, cell reporter; Potency, µM (series often up to 37.8 µM), inactives show at the top dose activity change, negative = inhibition, actives largely listed as inhibitors; 1.8% of 300,000 active; AID 540276, 2011; calls by dose curve; tested in HEK293 cells; note: potency is the fitted concentration of half-maximal effect; % is set by controls: 0 for no effect and ±100 for the full control effect
Cycloheximide cs = Cycloheximide Counterscreen for Small Molecule Inhibitors of Shiga Toxin | cell reporter, cycloheximide protein synthesis inhibition counterscreen | max response, % | 12% of 300,000 active | AID 2314, 2010; in the data active = max response mostly above about 13%, no sharp cut-off; inactive = mostly below about 14%; note: read at 38.3 µM for the half of the compounds with a filed dose; 0% is about no effect
* = called active by the depositor; [ ] = dose if it differs, or a comment. An excerpt weighted towards active compounds, which were near 12% of everything screened.

`Cc1ccc(-c2cnc(N)n2C)cc1C` gave Shiga inhibitor 32, LASV entry inh 21%, Marburg entry inh 14% and Cycloheximide cs 30*.
Screening COc1ccc(O)c(/C=N/NC(=O)c2ccc(CSc3nc(C)cc(C)n3)cc2)c1 returned Shiga inhibitor 71*, LASV entry inh inconclusive, Marburg entry inh inconclusive and Cycloheximide cs 61*.
`C=CCn1c(O)c(CN2CCOCC2)c(C)c(C#N)c1=O` gave Shiga inhibitor 91*, LASV entry inh -2%, Marburg entry inh 17% and Cycloheximide cs 30*.
For COc1cc2c(cc1OC)C(c1ccc(-c3cc(Cl)ccc3Cl)o1)=NCC2 the results were Shiga inhibitor 17, LASV entry inh inconclusive, Marburg entry inh inconclusive and Cycloheximide cs 4.
Screening CC(=O)c1ccc(NC(=O)CSc2nnc(C3CC3)n2C2CC2)cc1 returned LASV entry inh -20%[46.1 µM] and Marburg entry inh 8%[46.1 µM].
`Cc1cc(C)c(NC(=O)C2CC3CCC2C3)c(C)c1` (centres undefined) gave Shiga inhibitor 33 and Cycloheximide cs 15*.
For COc1ccc(N2C(=O)c3ccccc3NC23CCCCC3)cc1 the results were Shiga inhibitor 52, LASV entry inh -39%, Marburg entry inh inconclusive and Cycloheximide cs 26*.
`COc1ccc(-c2cn(-c3ccccc3)nc2CO)cc1` gave Shiga inhibitor 111*, LASV entry inh -4%[46.1 µM], Marburg entry inh inconclusive and Cycloheximide cs 37*.
Screening CC(=O)Nc1ccc2c(c1)NC(=O)CC2 returned Shiga inhibitor 3, LASV entry inh -3%[46.1 µM], Marburg entry inh -14%[46.1 µM] and Cycloheximide cs -2.
For CCc1ccc(Nc2nnc(SCC(=O)Nc3cccnc3Cl)s2)cc1 the results were Shiga inhibitor 30*, LASV entry inh -2%, Marburg entry inh 0% and Cycloheximide cs 20*.
Screening Cc1cc(/C=N/NC(=O)c2ccsc2)c(C)n1-c1cnccn1 returned Shiga inhibitor 87* and Cycloheximide cs 42*.
Screening O=C(Nc1cccc2ccccc12)OCc1cncs1 returned Shiga inhibitor 32*, LASV entry inh inconclusive, Marburg entry inh inconclusive and Cycloheximide cs 24*.
COc1ccc(NC(=O)NNC(=O)COc2ccc3cc(Br)ccc3c2)c(OC)c1 was read as Shiga inhibitor -3, LASV entry inh -13%[46.1 µM], Marburg entry inh -8%[46.1 µM] and Cycloheximide cs 1.
`CC(=O)Nc1ccc(OCc2nnc(-c3ccccc3)o2)cc1` gave Shiga inhibitor 8, LASV entry inh 13%[46.1 µM], Marburg entry inh -5%[46.1 µM] and Cycloheximide cs -3.
`COC(=O)c1sccc1NC(=O)Nc1cccc(C)c1` gave Shiga inhibitor 60* and Cycloheximide cs 32*.
Cc1cccc(N2CC(=O)N(c3cccc(C)c3)CC2=O)c1 was read as Shiga inhibitor -5, LASV entry inh -2%, Marburg entry inh 10% and Cycloheximide cs 6.
Screening O=C(NCc1ccco1)c1ccc(N2CCCC2=O)cc1 returned Shiga inhibitor 22, LASV entry inh 10%, Marburg entry inh 0%[46.1 µM] and Cycloheximide cs 9.
`COc1ccc(OC)c(S(=O)(=O)n2ccnc2C(C)C)c1` gave LASV entry inh 2%, Marburg entry inh inconclusive and Cycloheximide cs -3.
For Cc1c(N(C)S(=O)(=O)c2cc(C(=O)NCC3CCCO3)ccc2Cl)c(=O)n(-c2ccccc2)n1C (centres undefined) the results were LASV entry inh -7% and Marburg entry inh 3%[46.1 µM].
Screening CC(=O)N1CCN(c2ccc(S(=O)(=O)NCCN(C(C)C)C(C)C)cc2[N+](=O)[O-])CC1 returned Shiga inhibitor 7, LASV entry inh -4%, Marburg entry inh 1% and Cycloheximide cs 1.
For CCCCCCCOC(=O)C1=C(C)Nc2ncnn2C1c1cccs1 (centres undefined) the results were Shiga inhibitor -17, LASV entry inh 13µM*, Marburg entry inh inconclusive and Cycloheximide cs -2.
For O=C(Nc1ccc(N2CCCCC2)cc1)C(Cl)c1ccccc1 (centres undefined) the results were Shiga inhibitor 84, LASV entry inh inconclusive, Marburg entry inh inconclusive and Cycloheximide cs 46*.
Screening COc1ccc(-n2ncc3c(NCc4ccccn4)ncnc32)cc1 returned Shiga inhibitor 90*, LASV entry inh -16%, Marburg entry inh 15% and Cycloheximide cs 50*.
`CNC(=O)c1cc2c(-c3ccccc3)nn(C)c2s1` gave Shiga inhibitor 17, LASV entry inh -24%[46.1 µM], Marburg entry inh -14%[46.1 µM] and Cycloheximide cs -2.
For COC(=O)c1sc2cccc(F)c2c1S(=O)(=O)Nc1ccc(N(C)C)cc1 the results were LASV entry inh 29%[46.1 µM].
`O=C1c2ccccc2C(=O)C1c1ccncc1` gave Shiga inhibitor 46, LASV entry inh inconclusive, Marburg entry inh inconclusive and Cycloheximide cs 22*.
For O=C(CSc1nc2ccccc2n1Cc1ccccc1)N/N=C/c1ccccc1C(=O)O the results were Shiga inhibitor 23 and Cycloheximide cs -1.
`O=C(N/N=C/c1cccn1-c1ccccc1)c1ccncc1` gave Shiga inhibitor 28, Marburg entry inh 4%[46.1 µM] and Cycloheximide cs 0.
For COC(=O)[C@@H]1CC[C@H](C)[C@@H](c2ccc(C)cc2)N1C(=O)c1ccc(/C=N/O[C@@H](C)c2cn([C@H](CO)Cc3ccccc3)nn2)cc1 the results were Shiga inhibitor -7, LASV entry inh inconclusive, Marburg entry inh inconclusive and Cycloheximide cs -2.
For C/C(=N\NC(=O)c1ccc(O)cc1)c1cccc(NC(=O)c2ccccc2C)c1 the results were Shiga inhibitor 28*, LASV entry inh inconclusive, Marburg entry inh -25% and Cycloheximide cs 25*.
Screening Cc1cccnc1NC(=O)C1COc2ccccc2O1 (centres undefined) returned Shiga inhibitor 12 and Cycloheximide cs 6.
`COc1cc(NC(=O)C(C)C)ccc1NC(=O)c1cc2ccccc2o1` gave Shiga inhibitor 40* and Cycloheximide cs 24*.
For CCOC(=O)Cn1c(=O)oc2cc(S(=O)(=O)Nc3ccccc3F)ccc21 the results were LASV entry inh 4%[46.1 µM] and Marburg entry inh 19%[46.1 µM].
`CCCn1nnc(NC(=O)c2ccccc2Cl)n1` gave Shiga inhibitor 46, LASV entry inh 8%, Marburg entry inh 22% and Cycloheximide cs 27*.
CC(=O)c1cccc(-n2nnnc2SCC(=O)Nc2cc(C)on2)c1 was read as Shiga inhibitor -10, LASV entry inh inconclusive, Marburg entry inh -9%[46.1 µM] and Cycloheximide cs -4.
Screening COCCN(CC(=O)Nc1cccc(S(=O)(=O)N2CCCC2)c1)Cc1nc2ccccc2c(=O)[nH]1 returned LASV entry inh 3% and Marburg entry inh -26%.
`CCOC(=O)C(Cc1c[nH]c2ccccc12)NC(=O)c1ccccc1Br` (centres undefined) gave Shiga inhibitor 53*, LASV entry inh inconclusive, Marburg entry inh 10% and Cycloheximide cs 37*.
`CC1(C)C2CC=C(/C=N/NC(=O)c3ccccc3O)C1C2` (centres undefined) gave Shiga inhibitor 36*, LASV entry inh 17%, Marburg entry inh inconclusive and Cycloheximide cs 8.
`C/C(=N\NC(=S)NCc1ccccc1)c1ccc(C(C)(C)C)cc1` gave Shiga inhibitor -7, LASV entry inh 0.46µM*, Marburg entry inh inconclusive and Cycloheximide cs 12*.
Screening COc1ccccc1C(=O)NC1=NC(c2ccc(Br)cc2)CC(=O)N1 (centres undefined) returned LASV entry inh -30%[46.1 µM] and Marburg entry inh inconclusive.
For O=Cc1ccc(N2N=C(c3ccccc3)CC2c2ccccc2)cc1 (centres undefined) the results were Shiga inhibitor 12 and Cycloheximide cs 9.
